Assay results published in the supplement of paper PMC6992640.
± gives the standard deviation of the averaged measurements.

What was measured:
Test in all cases: cell viability (% of vehicle); higher = less cytotoxic
Settings in all cases: 10 µM; 72 h
HCI01 = system: HCI01 (cells of a triple-negative basal-like breast cancer xenograft)
HCI03 = system: HCI03 (cells of an ER-positive luminal breast cancer xenograft)
HCI09 = system: HCI09 (cells of a triple-negative luminal androgen receptor type breast cancer xenograft)
HCI11 = system: HCI11 (cells of an ER-positive luminal breast cancer xenograft)
HCI13 = system: HCI13 (cells of an ER-positive luminal breast cancer xenograft)
HCI16 = system: HCI16 (cells of a triple-negative basal-like breast cancer xenograft)
UCD52 = system: UCD52 (cells of a triple-negative basal-like breast cancer xenograft)
WHIM2 = system: WHIM2 (cells of a triple-negative basal-like breast cancer xenograft)
WHIM30 = system: WHIM30 (cells of a triple-negative basal-like breast cancer xenograft)
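Further: PDX cells carrying CMV promoter-driven luciferase, viability read as total photon flux per second by IVIS imaging following D-luciferin, vehicle control 0.1% DMSO.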

Row | SMILES | cell viability (HCI01) | cell viability (HCI03) | cell viability (HCI09) | cell viability (HCI11) | cell viability (HCI13) | cell viability (HCI16) | cell viability (UCD52) | cell viability (WHIM2) | cell viability (WHIM30)
1 | O=C(O)c1cccnc1Nc1cccc(C(F)(F)F)c1 [Niflumic acid] | 135 ± 48 | 149 | 58.9 ± 21 | 68.8 | 125 ± 2.6 | 130 | 75.3 ± 5.3 | 105 ± 14 | 122 ± 2
2 | Cl.O=C1CC2(CCCC2)CC(=O)N1CCCCN1CCN(c2ncccn2)CC1 [Buspirone HCl] | 110 ± 16 | 95.5 | 91.3 ± 8.6 | 101 | 76.7 ± 2 | 119 | 106 ± 3.5 | 104.3 ± 0.12 | 90.4 ± 8.1
3 | Cc1cc(Nc2cc(N3CCN(C)CC3)nc(Sc3ccc(NC(=O)C4CC4)cc3)n2)n[nH]1 [VX-680 (MK-0457,Tozasertib)] | 122 ± 11 | 84.3 | 70 ± 21 | 133 | 81.5 ± 1.7 | 111 | 66.5 ± 10 | 67.6 ± 2.1 | 142 ± 14
4 | Nc1nc(Cl)nc2c1ncn2C1OC(CO)C(O)C1F (centres undefined) [Clofarabine] | 162.3 ± 0.47 | 175 | 141 ± 70 | 126 | 180 ± 11 | 92.9 | 143 ± 24 | – | 128.5 ± 0.14
5 | CC1CNCCCN1S(=O)(=O)c1cccc2cncc(F)c12.Cl.O.O (centres undefined) | 100 ± 12 | 140 | 96.3 ± 9 | 70.9 | 82.6 ± 8.8 | 58.7 | 84.8 ± 4.2 | 92.75 ± 0.41 | 82 ± 2
6 | O=C1CCCC(=O)C1C(=O)c1ccc(C(F)(F)F)cc1[N+](=O)[O-] [Nitisinone] | 105 ± 31 | 110 | 93.2 ± 5.5 | 87.8 | 109 ± 25 | 137 | 103 ± 10 | 79.6 ± 4.9 | 149 ± 19
7 | CC1COc2c(N3CCN(C)CC3)c(F)cc3c(=O)c(C(=O)O)cn1c23 (centres undefined) [Ofloxacin] | 123 ± 23 | 173 | 135 ± 18 | 86.6 | 186 ± 11 | 133 | 138.6 ± 1 | – | 159 ± 11
8 | O=NN(CCCl)C(=O)NCCCl [Carmustine] | 106 ± 24 | 166 | 99.9 ± 62 | 83.9 | 134 ± 22 | – | 116 ± 5.4 | 96.23 ± 0.26 | 123 ± 8.1
